Source: PubChem BioAssay (several laboratories)
CYP2C19 act: activators of human cytochrome P450 2C19. activation factor at 5 µM. 96,000 tested, under 10 active. P33261. recombinant CYP2C19, luciferin-H EGE luminescence; stronger effect = higher value; 0 = fully inhibited enzyme, 1 = untreated enzyme;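 active = activation factor of at least 2 at 5 µM in the primary screen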;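 note: 0 = wells with 2.5 mM tranylcypromine and 1 = vehicle-only wells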
sEH act: increases human soluble epoxide hydrolase activity | P34913 | purified human sEH enzymatic activity, activator screen | activation, % at 2 µM | actives 0.04% (n = 91,000) | AID 717; in the data active = activation above about 37%
Target sequence (P34913 whole entry, looked up): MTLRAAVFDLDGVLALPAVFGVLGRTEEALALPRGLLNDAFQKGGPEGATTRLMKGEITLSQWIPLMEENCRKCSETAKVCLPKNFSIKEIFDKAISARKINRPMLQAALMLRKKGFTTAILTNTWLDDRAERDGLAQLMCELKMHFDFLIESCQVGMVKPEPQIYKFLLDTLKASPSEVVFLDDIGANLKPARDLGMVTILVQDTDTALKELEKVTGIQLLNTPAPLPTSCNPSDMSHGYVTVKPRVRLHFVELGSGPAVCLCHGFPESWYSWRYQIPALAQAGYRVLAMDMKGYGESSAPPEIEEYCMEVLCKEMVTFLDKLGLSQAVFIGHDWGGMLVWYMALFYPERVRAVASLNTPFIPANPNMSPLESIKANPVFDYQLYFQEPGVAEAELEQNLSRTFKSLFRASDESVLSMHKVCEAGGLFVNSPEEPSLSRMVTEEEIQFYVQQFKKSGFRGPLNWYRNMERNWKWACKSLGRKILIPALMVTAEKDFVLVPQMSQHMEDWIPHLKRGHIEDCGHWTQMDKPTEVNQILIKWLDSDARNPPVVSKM
CYP2C9 inhib: inhibitors of human CYP2C9 | actives 20% (n = 96,000) | CYP2C9 Supersomes, luciferin-H conversion, luminescence | AID 777 | P11712 | inhibition, % at 5 µM;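 active = blocking of liver enzyme CYP2C9 beyond about 50% at 5 µM, limit read from the data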
CYP2C9 activ: increases human cytochrome P450 2C9 activity; P11712; recombinant CYP2C9, luciferin-H conversion, luminescence; stronger effect = higher value; factor 1 = untreated enzyme, 0 = blocked; activation factor at 5 µM; actives 1.4% (n = 96,000); AID 1024;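 active = activation factor of 2 or more for CYP2C9 at a 5 µM dose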;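 note: 0 = sulfaphenazole-blocked wells and 1 = vehicle-only wells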
sEH inhibitor: soluble epoxide hydrolase (human) inhibition | inhibition, % at 2 µM | actives 0.34% (n = 91,000) | P34913 | recombinant human sEH enzymatic activity assay | AID 707; in the data active = inhibition above about 80%
CYP2C19 inh: human CYP2C19 inhibition. inhibition, % at 5 µM. actives 21% (n = 96,000). P33261. CYP2C19 Supersomes, luciferin-H EGE luminescence, 30 min. AID 778;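 active = CYP2C19 inhibition above a set limit at 5 µM in the primary screen, cut at about 50% in these data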;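 note: plate controls were negative control wells for no effect and 2.5 mM tranylcypromine positive control for full effect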
Starred values were filed as active, the others as inactive; . = no result shown. Rows were chosen to be rich in hits. Some 27% of all compounds tested hit in one or more screens of this group.

SMILES	CYP2C19 act	sEH act	CYP2C9 inhib	CYP2C9 activ	sEH inhibitor	CYP2C19 inh
CCCCCSc1nc(N2CCOCC2)c2c(c1C#N)CC(C)(C)OC2	0.7	-3	83*	0.2	3	25
CSc1ccc(C(=S)N2CCN(Cc3ccccc3)CC2)cc1	0.5	4	41	0.6	-4	52*
O=C(O)CCn1c(=O)sc2ccccc21	1.1	-6	-2	1	5	-13
Cc1ccc(C)c(N=Nc2nc3ccccc3n2C)c1	0.3	28	32	0.7	-23	66*
C=CCn1c(SCC(=O)c2cc(C)n(CC3CCCO3)c2C)nnc1-c1ccccc1 (stereo unspecified)	0.3	.	8	0.9	.	73*
CCOC(=O)c1ccccc1NC1c2ccccc2C(=O)N1c1cc(C)ccn1 (stereo unspecified)	0	-13	83*	0.2	11	96*
CCCOc1ccccc1NC(=O)/C=C/C(N)=O	1	-7	-14	1.1	7	2
O=C(CSc1nnc(-c2ccncc2)o1)Nc1ccccc1Cl	0.1	-2	17	0.8	1	90*
N#Cc1ccc(COC(=O)c2ccc3c(=O)[nH]c(CN4CCOCC4)nc3c2)cc1	1.1	13	0	1	-15	-14
Cc1c(C(=O)OCCOC(C)C)[nH]c2c1C(=O)CC(C)(C)C2	0.4	.	70*	0.3	.	58*
O=C(O)C1C2C=CC(C2)C1C(=O)NCCc1cccc(Cl)c1 (stereo unspecified)	.	-6	.	.	4	.
CCOc1ccc(CC2c3cc(OCC)c(OCC)cc3CCN2C(=O)c2cc(OC)c(OC)c(OC)c2)cc1OCC (stereo unspecified)	0.3	-11	60*	0.4	10	65*
O=C1c2ccc(Oc3ccc4c(c3)C(=O)N(CCCO)C4=O)cc2C(=O)N1CCCO	0.9	3	-3	1	-2	12
CCc1cccc(OCCCCNCCOC)c1	1	8	4	1	-8	2
N#Cc1cc2c(nc1SCC(O)CS(=O)(=O)Cc1ccc(Cl)cc1)CCCC2 (stereo unspecified)	0.4	-12	81*	0.2	8	59*
O=C(Cc1ncc(C(F)(F)F)cc1Cl)N1CCN(c2ccccn2)CC1	0.8	4	-18	1.2	-6	18
Cc1ccccc1-c1nnn(CC(=O)N2CCN(S(=O)(=O)c3ccc(Cl)cc3)CC2)n1	0.4	4	20	0.8	-3	62*
CCOC(=O)N1CCN(C(=O)c2ccc(CS(=O)(=O)c3ccc(OC)cc3)o2)CC1	1.1	.	71*	0.3	.	-10
CCN(CC)CCCNC(=O)c1cc(-c2ccc(O)cc2)on1	1	-3	-129	2.3*	5	0
Cc1ccc(C(C)NC(=O)c2ccco2)cc1C (stereo unspecified)	0.5	.	-120	2.2*	.	48
CCOc1ccccc1NC(=O)CSCC(=O)Nc1ccccc1	0.1	2	-159	2.6*	-1	93*
CC1Cc2ccccc2N1C(=O)CSC1=NCCS1 (stereo unspecified)	0.9	6	-19	1.2	-5	14
COc1ccc(C(=O)c2ccccc2)c(O)c1	0.1	-1	24	0.8	0	86*
O=C(NCc1cccnc1)c1nnc(Cc2ccc(F)cc2)o1	0.2	6	20	0.8	-2	78*
Nc1c(N)c2ccccc2oc1=O	1	-11	2	1	10	2
SMILES	CYP2C19 act	sEH act	CYP2C9 inhib	CYP2C9 activ	sEH inhibitor	CYP2C19 inh
CC(NC(=O)CC(O)(C(F)(F)F)C(F)(F)F)c1ccccc1 (stereo unspecified)	0.2	1	57*	0.4	3	78*
Cc1nnc(SCC(=O)Nc2ccc(Cl)cn2)[nH]c1=O	.	-9	.	.	12	.
CCC(=O)N1CCN(c2ccccc2NC(=O)COc2ccccc2Cl)CC1	0.1	5	94*	0.1	-6	87*
COCc1cc(C)c2c(N)c(C#N)sc2n1	0.7	5	-36	1.4	-4	29
CCCN(CCC)S(=O)(=O)c1ccc(NC(=O)c2cc(C(=O)OC)cc([N+](=O)[O-])c2)cc1	0.8	-25	-2	1	24	18
CC(=O)Cc1nsc(Nc2ccc3c(c2)OCCO3)n1	0.6	0	72*	0.3	1	45
O=C(Nc1nc(=S)ss1)c1ccc(Cl)cc1Cl	0.8	-1	94*	0.1	5	24
Cc1cccc(NC(=O)c2ccc(-n3ccnc3)nc2)c1	0	10	98*	0	-9	100*
Cc1noc(C)c1CSc1nc2ccccc2nc1NS(=O)(=O)c1ccc(Cl)cc1	1	1	87*	0.1	-1	4
CCn1cc([N+](=O)[O-])c(C(=O)Nc2c(C)nn(Cc3c(F)c(F)c(F)c(F)c3F)c2C)n1	0.9	12	7	0.9	-9	8
CCOC(=O)C1CCN(C(=O)CCS(=O)(=O)c2ccc3c(c2)CCN3C(C)=O)CC1	1	23	-17	1.2	-28	5
Cc1ccc(C)c(NC(=O)CN(C)S(=O)(=O)c2ccc(F)cc2)c1	0.8	14	-85	1.8	-15	16
CCN1CCN(C(=O)CN(c2ccccc2C)S(C)(=O)=O)CC1	0.9	.	-7	1.1	.	6
O=C(Nc1ccc2c(c1)nc1n2CCN(C2CCCCC2)C1)NC1CCCCC1	0.9	-89	30	0.7	89*	12
O=C(COC(=O)c1cc(-c2cccs2)nc2ccccc12)NCc1ccco1	0.5	.	90*	0.1	.	54*
O=C(CSc1nncn1-c1ccccc1)NCc1cccs1	0.7	-9	13	0.9	9	27
Cc1ccc(N(C(=O)c2csnn2)C(C(=O)NC(C)(C)C)c2cccs2)cc1 (stereo unspecified)	0.2	0	6	0.9	3	77*
O=C1CC(C(=O)NCc2ccccc2)N=C(N2CCCCC2)N1 (stereo unspecified)	1.1	9	-21	1.2	-6	-11
Cc1ccc(C(=O)NCCCn2ccnc2)cc1[N+](=O)[O-]	0.3	14	82*	0.2	-12	74*
CC1(C)Cc2c(sc3nc(-c4ccccc4)n(N)c(=O)c23)CO1	1	4	0	1	0	2
O=S(=O)(NCc1cccs1)c1cccc2cccnc12	0.7	0	-184	2.8*	-1	28
O=C(C1CCN(S(=O)(=O)c2cccc3nsnc23)CC1)N1CC=C(c2ccccc2)CC1	0.7	-13	-24	1.2	11	26
Cc1cc(NS(=O)(=O)Cc2ccccc2)cc(C)c1OCC(=O)N1CCOCC1	1	0	24	0.8	5	3
CCc1ccc(C2CC(c3ccccc3C)n3nc(N)nc3N2)cc1 (stereo unspecified)	0.9	.	-11	1.1	.	8
CC1(C)CC(=O)C2=C(C1)N(Cc1cccnc1)C(=O)C2(NC(=O)c1ccc(F)cc1)C(F)(F)F (stereo unspecified)	0.8	13	23	0.8	-13	20
COC(=O)c1cc(NC(=O)/C=C/c2ccc3c(c2)OCO3)cc(C(=O)OC)c1	0.7	-1	30	0.7	4	32
Cc1c(C=O)c(C=O)c(C)n1Cc1ccccc1	0.4	16	26	0.7	-17	62*
CS(=O)(=O)N1CCN(C(=O)C(Sc2ccccc2)c2ccccc2)CC1 (stereo unspecified)	0.3	5	2	1	-5	71*
